# Source: PubChem BioAssay
# This is a sample that favours compounds with a hit; in the whole collection about 10% have one here.
# ALDH1A1 inh: inhibitors of human aldehyde dehydrogenase 1A1 | P00352 | Purified ALDH1A1, NADH fluorescence, propionaldehyde substrate | Potency, µM (series often up to 75.3 µM), for inactives: at the highest dose activity, negative = inhibition, usual class: inhibitors | 220,000 compounds, 7.3% hits | AID 1030;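 note: potency is the fitted concentration of half-maximal effect; plate controls were no enzyme wells and a reference inhibitor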
# Target sequence (P00352 whole entry, looked up): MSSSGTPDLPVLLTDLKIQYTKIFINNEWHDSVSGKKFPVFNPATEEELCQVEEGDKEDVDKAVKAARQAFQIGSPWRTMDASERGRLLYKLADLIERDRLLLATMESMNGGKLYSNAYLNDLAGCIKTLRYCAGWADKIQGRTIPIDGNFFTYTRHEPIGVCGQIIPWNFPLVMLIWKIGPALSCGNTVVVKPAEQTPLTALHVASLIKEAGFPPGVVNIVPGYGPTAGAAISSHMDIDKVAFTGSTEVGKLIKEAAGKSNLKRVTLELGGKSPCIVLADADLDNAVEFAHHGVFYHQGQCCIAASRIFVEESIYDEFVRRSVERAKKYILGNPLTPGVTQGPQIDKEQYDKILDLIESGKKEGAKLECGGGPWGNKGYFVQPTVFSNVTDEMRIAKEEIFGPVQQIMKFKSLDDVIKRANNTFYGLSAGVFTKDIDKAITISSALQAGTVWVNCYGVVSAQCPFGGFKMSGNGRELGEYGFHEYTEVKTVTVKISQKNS
# LMNA splice mod: changes lamin A minigene splicing in HeLa cells; HeLa LMNA splicing GFP/RFP minigene ratio, 48 h; Potency, µM (top dose mostly 46.1 µM), inactives show top-dose ratio change, negative = inhibition, hits mostly inhibitors; 200,000 compounds, 0.01% hits; active = well fitted inhibition curve with a large enough effect in the signal ratio, with a control signal flat, not every such curve was filed as active; inconclusive = small, poorly fitted or top-dose-only effect, or effect the other way, or a change in a side signal; the % refers to the signal ratio; note: potency is the fitted concentration of half-maximal effect
#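 S3 HeLa cells stably expressing lamin A-EGFP splicing minigene plus DsRed2, 600 cells/well, 48 h compound exposure at 37C. Laser-scanning cytometry; analysed as GFP (500-530 nm)/RFP (575-640 nm) total intensity ratio; 0.5% DMSO vehicle.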
# PNC assembly inh: blocks assembly of the perinucleolar compartment. PC3M PTB-GFP, PNC prevalence imaging, 16 h; stronger effect = lower value. activity change (PNC), negative = inhibition, % at 10 µM. 140,000 compounds, 3.1% hits;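 active = readout at or below -70, meaning at least 70% loss of cells showing the perinucleolar compartment, a nuclear body marking cancer cells; inconclusive = readout between -30 and a set limit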;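 note: plate controls were DMSO wells for no effect and camptothecin positive control wells for full effect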
#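 Compounds are pinned in duplicate onto adhered PC3M cells stably expressing GFP-tagged PTB and incubated 16 h at 37 C. Cells are then fixed, nuclei stained with Hoechst, and PNC-positive cells counted.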
# ALOX12 inhib: blocks human 12-lipoxygenase activity. purified 12-hLO, xylenol orange hydroperoxide absorbance. Potency, µM (series often up to 57.1 µM), inactives show at the top dose activity change, negative = inhibition, hits mostly inhibitors. 150,000 compounds, 0.12% hits. P18054; active = well fitted inhibition curve with a large enough effect; inconclusive = small, poorly fitted or top-dose-only effect; note: potency is the fitted concentration of half-maximal effect; nearly all actives have a fitted effect of over 55% in size
#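 Lipoxygenase turnover measured by absorbance at 573 and 405 nm after Fe-XO development. Human 12hLO 150 nM, arachidonate 40 uM, pH 7.0 Hepes buffer with detergent; 15 min compound preincubation, 30 min reaction.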
# HPGD block: blocks human HPGD enzyme activity; 150,000 compounds, 4.3% hits; Potency, µM, for the others: at the top dose activity change, negative = inhibition, hits mostly inhibitors; purified HPGD, NADH fluorescence kinetic, PGE2 substrate; AID 894; P15428; note: potency is the fitted concentration of half-maximal effect
#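 NADH formation kinetics: reaction with 30 uM PGE2 and 1 mM NAD+ (final), 20 nM enzyme, Tris-HCl pH 8 with Tween 20, after 15 min compound preincubation at room temperature. Fluorescence change, last versus first of five reads.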
# * hit, by the source's call; ? = inconclusive; . = no result given; [ ] = another dose, or the depositor's remark. Unless noted, calls come from the whole dose curve; as a rule, active = well fitted inhibition curve with a large enough effect (not every such curve was filed as active); inconclusive = small, poorly fitted or top-dose-only effect, or another doubt; inactive = no such curve, though single readings can be large or run the other way. Unless noted, % is set by controls: 0 for no effect and ±100 for the full control effect.
SMILES,ALDH1A1 inh,LMNA splice mod,PNC assembly inh,ALOX12 inhib,HPGD block
CCOC(=O)c1c(-c2ccc(C)o2)csc1NC(=O)CSc1nnc(C)s1,?,?,?,-15%,?
CC(=O)C1=C(C)NC(SCc2ccc(C#N)cc2)=C(C#N)C1c1ccco1 (configuration not stated),22µM*,?,?,-2%,-5%
COC(=O)c1cc(NC(=O)CN(c2ccc(OC)cc2)S(=O)(=O)c2ccc(F)cc2)ccc1Cl,12%,-3%,-119*,2%,-6%
C[C@@]12C[C@H](O)[C@@H]3[C@H](CCC4=CC(=O)CC[C@]43C)[C@H]1CC[C@@H]2c1csc(N)n1,.,.,.,3%[11.4 µM],.
CO[C@@H]1COC(=O)[C@H](COCc2ccccc2)NC(=O)C/C=C\[C@@H](C)[C@H](OC)COC(=O)[C@H](COCc2ccccc2)NC(=O)C/C=C\[C@H]1C,2%[13.5 µM],.,.,.,.
COC/C=C/C1=CC2=CC(=O)C(C)(OC(=O)c3cnc4ccccc4n3)C(=O)C2=CN1C1CCCC1 (configuration not stated),-5%[13.5 µM],-6%[9.22 µM],.,-3%[11.4 µM],-2%
O=C(NCc1ccc(F)cc1)C(=O)NCC(c1ccco1)S(=O)(=O)c1cccs1 (configuration not stated),.,-18%[46 µM],.,.,.
O=C(CCCCCNC(=O)c1ccccc1)C[N+](=O)[O-],2.2µM*,-17%[46 µM],.,.,.
Cc1cc(C(=O)NC(=S)Nc2ccccc2N2CCCC2)ccc1[N+](=O)[O-],?,-8%,35,3%,-15%
CC1CCCCN1C(=O)Cc1ccc(Cl)cc1 (configuration not stated),3%,1%,10,-1%,11µM*
O=C(CN1CCN(S(=O)(=O)c2ccc(Br)cc2)CC1)N/N=C/c1cccnc1,-1%,-15%,-90*,-7%,-5%
O=C(NCCc1ccccc1)C1CCN(S(=O)(=O)N2CCCCCC2)CC1,7.1µM*,?,.,.,.
O=C(/C=C/c1ccccc1)NCc1ccco1,6µM*,.,.,.,.
CC(=O)N1CC=CC1(CC(C)C)C(=O)NCC1CC1 (configuration not stated),-6%,.,.,3%,-4%
CC(C)NC(=O)CSc1nncn1-c1ccccc1,3%,-4%,-97*,1%,-6%
CCCCCn1c(CN(C)Cc2ccccc2)nc2c1c(=O)n(C)c(=O)n2C,10µM*,?,?,6%,-8%
CN(c1cccc(NC(=O)CN(c2ccc(Cl)c(Cl)c2)S(=O)(=O)c2ccccc2)c1)S(C)(=O)=O,-3%,?,-100*,-3%,-6%
CC(=O)Nc1ccc(S(=O)(=O)Nc2cccc(-c3ccc(N4CCC(C)CC4)nn3)c2)cc1,.,-5%[46 µM],.,.,.
Cc1[nH]c(=S)sc1Cc1ccc(Cl)c(Cl)c1,25µM*,?,-4,?,16µM*
Cn1c(C(=O)NCCc2c[nH]c3ccccc23)cc2sccc21,-12%,-14%,-81*,-12%,-13%
COC(=O)c1ccc(Cl)cc1NC(=O)N1CCCn2nc(C)cc21,.,9%[46 µM],.,.,.
CS(=O)(=O)N1CCC2(CC1)CN(Cc1nccs1)C2,2%,.,.,1%,-9%
CCN(CC)c1ccc(C2C(C(=O)Nc3ccccc3C)=C(C)Nc3ncnn32)cc1 (configuration not stated),.,-6%[46 µM],.,.,.
CC[C@H](CN(C)C)C(=O)c1ccco1,-3%[13.5 µM],.,.,1%[11.4 µM],-7%
CC(C)CCN(C(=S)NC(=O)C1CCCCC1)c1c(N)n(Cc2ccccc2)c(=O)[nH]c1=O,25µM*,-26%[46 µM],.,.,.
SMILES,ALDH1A1 inh,LMNA splice mod,PNC assembly inh,ALOX12 inhib,HPGD block
N[C@@H](Cc1cc(I)c(Oc2ccc(O)cc2)c(I)c1)C(=O)O,1%,.,.,.,.
CC(=O)NC(C)c1nc2ccccc2n1C(C)C (configuration not stated),6%,-5%,-119*,4%,-15%
CCCCn1c(SCC(=O)N2CCC(C)CC2)nc2ccsc2c1=O,11µM*,?,-22,-10%,-15%
Cc1nonc1C(=O)N/N=C/c1ccc(O)c(O)c1,-9%,-11%,-16,-2%,32µM*
O=S(=O)(Nc1cc(Sc2ncn[nH]2)c(O)c2ccccc12)c1ccccc1,14µM*,.,.,.,.
CNC(=S)NNC(=O)c1ccccc1Br,?,-10%,7,2%,-14%
O=C(C1CCC(CNS(=O)(=O)c2cccc3nsnc23)CC1)N1CC=C(c2ccccc2)CC1 (configuration not stated),18µM*,3%,10,5%,16µM*
Cc1cc(C(=O)CSc2nnnn2-c2ccccc2)c(C)n1CCc1ccccc1,?,9%,91,5%,-14%
CN1CCN(c2ncc3c(n2)CCN(Cc2ccccc2Cl)C3)CC1,.,-6%[46 µM],.,.,.
COc1ccc(-c2csc(-c3[nH]cnc3N)n2)cc1,7.1µM*,?,.,.,.
COc1ccc(OCC(=O)OCc2cc(=O)n3nc(C4CCCCC4)sc3n2)cc1,.,-7%[46 µM],.,.,.
CCNC(=S)Nc1scc(-c2ccccc2)c1C(=O)OCC,28µM*,?,2,?,-26%
O=c1cc(CSc2ccccc2)[nH]c(=S)[nH]1,28µM*,8%,-25,0%,-11%
COc1ccc(C2C(C#N)=C(N)Oc3c2c(C)nn3-c2ccccc2)cc1Cn1nc(C)c([N+](=O)[O-])c1C (configuration not stated),5µM*,?,1,-22%,?
O=C(CSc1ccc2nc(-c3ccccc3)cn2n1)Nc1cccc(F)c1,.,-7%[46 µM],.,.,.
NC(=O)C(=O)O,-3%,-12%,.,-1%,-5%
COc1ccc(Oc2c(C=O)c3ccccc3n2C)cc1,-7%,15%,100,-3%,32µM*
CN(C)c1ncc2nc(-c3ccc(Cl)cc3)c(=O)n(C[C@H]3CCCO3)c2n1,?,6%,.,.,.
O=S(=O)(c1ccc(Cl)c(NC(=S)Nc2ccccc2N2CCOCC2)c1)N1CCOCC1,20µM*,-8%,?,-3%,-8%
Cc1nn(C)c(C)c1S(=O)(=O)N(CC(=O)N1CCc2ccccc2C1)c1ccc(C(C)C)cc1,11µM*,0%,32,-10%,-5%
Cc1cccc(C)c1Nc1nnc(SCc2nc3ccccc3c(=O)[nH]2)s1,-4%,-7%,-118*,-5%,-10%
CC1(C)OC(=O)C(=CNc2ccc(F)cc2)C(=O)O1,?,3%,12,2%,-8%
Cc1ccc(-n2nnnc2SCC(=O)c2cc(C)n(-c3cc(C)on3)c2C)c(C)c1,2.2µM*,20%,?,-27%,-18%
CC1CCN(c2ncnc3c2cnn3-c2ccccc2)CC1,?,-16%,7,-8%,28µM*
CCOC(=O)c1oc2ccccc2c1CN1CCCCC1,-4%,.,.,.,.
c1cncc(CNc2ccnc(-c3cccnc3)n2)c1,-112%,-6%,.,.,.
Cc1noc(C)c1-c1cncnc1-n1ccnc1,8%,0%,.,.,.
O=[N+]([O-])c1ccc(Nc2nc(NCCO)nc(N3CCCC3)n2)cc1,1.6µM*,?,.,.,.
